Experimental data reported in ChEMBL document CHEMBL1961873, “Compounds: GSK PKIS; Assays: Nanosyn kinase panel” (2012).

Assays:
[1] = biological target: T1, Tyrosine-protein kinase ITK/TSK (Homo sapiens) (UniProt Q08881); settings: at 1 µM;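 note: values are mean percent inhibition of ITK from the GSK PKIS screen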
T1 sequence (whole entry): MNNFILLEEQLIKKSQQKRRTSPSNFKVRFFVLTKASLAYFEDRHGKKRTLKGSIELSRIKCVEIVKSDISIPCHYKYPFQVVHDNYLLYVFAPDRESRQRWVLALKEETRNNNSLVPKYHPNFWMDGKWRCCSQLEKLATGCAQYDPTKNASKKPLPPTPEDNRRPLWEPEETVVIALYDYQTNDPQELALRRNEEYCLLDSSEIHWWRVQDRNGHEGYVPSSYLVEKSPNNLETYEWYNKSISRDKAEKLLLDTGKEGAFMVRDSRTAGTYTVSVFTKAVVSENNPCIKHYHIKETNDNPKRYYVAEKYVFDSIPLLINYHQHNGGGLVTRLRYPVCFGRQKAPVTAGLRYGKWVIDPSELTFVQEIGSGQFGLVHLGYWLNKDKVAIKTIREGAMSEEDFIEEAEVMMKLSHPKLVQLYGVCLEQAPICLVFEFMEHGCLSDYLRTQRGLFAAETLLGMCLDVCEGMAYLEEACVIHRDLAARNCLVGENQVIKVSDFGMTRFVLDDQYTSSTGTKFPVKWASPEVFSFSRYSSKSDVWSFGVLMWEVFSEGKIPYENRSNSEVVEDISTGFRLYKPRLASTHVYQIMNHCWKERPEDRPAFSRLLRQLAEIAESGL

[2] = biological target: Tyrosine-protein kinase JAK1 (Homo sapiens) (UniProt P23458); settings: at 0.1 µM
Sequence of Tyrosine-protein kinase JAK1 (Homo sapiens) (P23458 whole entry): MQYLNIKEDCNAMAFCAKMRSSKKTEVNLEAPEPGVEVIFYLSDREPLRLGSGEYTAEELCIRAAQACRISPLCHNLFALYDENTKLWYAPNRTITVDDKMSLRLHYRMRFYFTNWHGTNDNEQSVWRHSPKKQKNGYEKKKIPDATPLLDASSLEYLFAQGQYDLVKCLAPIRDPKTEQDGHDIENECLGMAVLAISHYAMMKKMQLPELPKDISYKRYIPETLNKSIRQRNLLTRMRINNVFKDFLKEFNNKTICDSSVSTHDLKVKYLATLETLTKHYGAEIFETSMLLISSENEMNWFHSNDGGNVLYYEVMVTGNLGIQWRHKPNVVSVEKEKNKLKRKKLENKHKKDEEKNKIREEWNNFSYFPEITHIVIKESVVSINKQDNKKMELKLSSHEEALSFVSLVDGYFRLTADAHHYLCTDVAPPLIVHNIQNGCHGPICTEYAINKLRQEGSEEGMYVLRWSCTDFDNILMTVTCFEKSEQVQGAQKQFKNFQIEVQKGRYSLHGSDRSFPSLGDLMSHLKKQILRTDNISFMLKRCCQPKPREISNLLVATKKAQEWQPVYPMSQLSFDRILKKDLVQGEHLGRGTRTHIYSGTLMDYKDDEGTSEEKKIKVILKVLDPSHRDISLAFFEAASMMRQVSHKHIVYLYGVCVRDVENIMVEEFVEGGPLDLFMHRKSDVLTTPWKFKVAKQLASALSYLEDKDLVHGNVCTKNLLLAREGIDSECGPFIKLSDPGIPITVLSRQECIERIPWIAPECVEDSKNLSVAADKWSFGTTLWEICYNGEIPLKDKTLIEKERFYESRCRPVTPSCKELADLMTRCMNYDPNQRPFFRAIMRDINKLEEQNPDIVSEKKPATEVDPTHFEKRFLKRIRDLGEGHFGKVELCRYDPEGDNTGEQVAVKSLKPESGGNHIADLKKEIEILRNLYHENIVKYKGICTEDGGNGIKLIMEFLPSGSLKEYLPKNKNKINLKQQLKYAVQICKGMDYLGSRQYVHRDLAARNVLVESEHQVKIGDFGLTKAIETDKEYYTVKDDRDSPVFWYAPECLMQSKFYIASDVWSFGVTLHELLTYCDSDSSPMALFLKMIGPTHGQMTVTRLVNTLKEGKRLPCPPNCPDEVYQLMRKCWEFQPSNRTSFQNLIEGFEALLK

[3] = biological target: Tyrosine-protein kinase JAK1 (Homo sapiens) (UniProt P23458); settings: at 1 µM
[4] = biological target: Tyrosine-protein kinase JAK2 (Homo sapiens) (UniProt O60674); settings: at 0.1 µM
Sequence of Tyrosine-protein kinase JAK2 (Homo sapiens) (O60674 whole entry): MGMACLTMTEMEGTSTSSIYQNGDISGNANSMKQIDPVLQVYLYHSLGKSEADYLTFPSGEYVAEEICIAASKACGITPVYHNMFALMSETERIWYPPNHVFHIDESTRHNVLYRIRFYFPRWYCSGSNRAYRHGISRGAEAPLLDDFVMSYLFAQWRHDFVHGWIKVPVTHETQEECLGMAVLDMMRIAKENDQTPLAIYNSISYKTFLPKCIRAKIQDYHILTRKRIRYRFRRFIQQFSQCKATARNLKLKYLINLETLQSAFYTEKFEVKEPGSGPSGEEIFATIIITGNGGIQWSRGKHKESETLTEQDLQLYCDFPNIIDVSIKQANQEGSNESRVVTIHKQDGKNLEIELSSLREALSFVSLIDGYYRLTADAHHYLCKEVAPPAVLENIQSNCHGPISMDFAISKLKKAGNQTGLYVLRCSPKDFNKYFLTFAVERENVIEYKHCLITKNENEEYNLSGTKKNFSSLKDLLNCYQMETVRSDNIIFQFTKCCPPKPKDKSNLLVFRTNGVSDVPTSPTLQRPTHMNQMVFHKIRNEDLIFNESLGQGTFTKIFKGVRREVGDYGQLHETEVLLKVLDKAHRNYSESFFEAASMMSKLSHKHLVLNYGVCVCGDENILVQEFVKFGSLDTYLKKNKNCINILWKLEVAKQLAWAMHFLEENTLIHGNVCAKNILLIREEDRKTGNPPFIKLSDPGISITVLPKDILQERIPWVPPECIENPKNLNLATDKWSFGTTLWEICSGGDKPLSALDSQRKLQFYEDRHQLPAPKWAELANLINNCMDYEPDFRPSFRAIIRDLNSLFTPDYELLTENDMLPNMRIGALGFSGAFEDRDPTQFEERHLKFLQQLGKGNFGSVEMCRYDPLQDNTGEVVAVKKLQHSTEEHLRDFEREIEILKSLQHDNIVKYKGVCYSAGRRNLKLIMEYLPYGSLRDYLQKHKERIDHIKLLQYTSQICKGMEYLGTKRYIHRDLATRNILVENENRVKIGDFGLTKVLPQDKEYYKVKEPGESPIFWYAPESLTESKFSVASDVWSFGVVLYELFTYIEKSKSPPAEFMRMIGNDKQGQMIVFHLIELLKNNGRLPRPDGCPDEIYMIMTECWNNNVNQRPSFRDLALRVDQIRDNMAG

[5] = biological target: Tyrosine-protein kinase JAK2 (Homo sapiens) (UniProt O60674); settings: at 1 µM
[6] = biological target: T2, Tyrosine-protein kinase JAK3 (Homo sapiens) (UniProt P52333); settings: at 0.1 µM
T2 sequence (whole entry): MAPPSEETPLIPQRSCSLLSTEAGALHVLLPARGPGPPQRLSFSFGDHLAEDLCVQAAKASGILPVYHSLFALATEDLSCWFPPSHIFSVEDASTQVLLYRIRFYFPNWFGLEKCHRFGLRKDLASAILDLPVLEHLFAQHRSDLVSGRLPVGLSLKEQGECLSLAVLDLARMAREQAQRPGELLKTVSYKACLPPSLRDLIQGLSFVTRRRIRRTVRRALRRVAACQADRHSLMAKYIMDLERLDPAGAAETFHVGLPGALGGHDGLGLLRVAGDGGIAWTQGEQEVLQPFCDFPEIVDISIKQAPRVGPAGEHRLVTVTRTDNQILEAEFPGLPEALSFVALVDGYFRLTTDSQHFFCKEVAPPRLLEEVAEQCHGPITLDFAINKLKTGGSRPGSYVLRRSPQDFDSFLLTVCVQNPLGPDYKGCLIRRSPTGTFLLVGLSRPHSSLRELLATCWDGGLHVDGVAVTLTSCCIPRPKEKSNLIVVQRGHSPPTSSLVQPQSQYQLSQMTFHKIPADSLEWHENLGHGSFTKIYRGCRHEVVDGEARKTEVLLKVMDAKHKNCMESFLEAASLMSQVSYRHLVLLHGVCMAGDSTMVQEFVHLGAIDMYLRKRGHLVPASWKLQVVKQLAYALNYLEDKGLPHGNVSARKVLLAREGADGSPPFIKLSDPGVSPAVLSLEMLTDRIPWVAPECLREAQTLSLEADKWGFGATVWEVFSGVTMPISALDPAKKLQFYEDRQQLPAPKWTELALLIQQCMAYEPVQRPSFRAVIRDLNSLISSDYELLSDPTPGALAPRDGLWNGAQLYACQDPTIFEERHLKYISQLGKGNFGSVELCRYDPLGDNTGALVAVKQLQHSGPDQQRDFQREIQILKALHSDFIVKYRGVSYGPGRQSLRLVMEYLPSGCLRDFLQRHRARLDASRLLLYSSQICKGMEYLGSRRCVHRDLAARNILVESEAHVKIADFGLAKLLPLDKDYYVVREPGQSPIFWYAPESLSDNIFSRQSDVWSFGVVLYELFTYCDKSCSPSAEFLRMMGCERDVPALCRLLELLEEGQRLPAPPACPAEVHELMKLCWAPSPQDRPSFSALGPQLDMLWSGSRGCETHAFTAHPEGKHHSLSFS

[7] = biological target: T2, Tyrosine-protein kinase JAK3 (Homo sapiens); settings: at 1 µM
[8] = biological target: Vascular endothelial growth factor receptor 2 (Homo sapiens) (UniProt P35968); settings: at 0.1 µM
Sequence of Vascular endothelial growth factor receptor 2 (Homo sapiens) (P35968 whole entry): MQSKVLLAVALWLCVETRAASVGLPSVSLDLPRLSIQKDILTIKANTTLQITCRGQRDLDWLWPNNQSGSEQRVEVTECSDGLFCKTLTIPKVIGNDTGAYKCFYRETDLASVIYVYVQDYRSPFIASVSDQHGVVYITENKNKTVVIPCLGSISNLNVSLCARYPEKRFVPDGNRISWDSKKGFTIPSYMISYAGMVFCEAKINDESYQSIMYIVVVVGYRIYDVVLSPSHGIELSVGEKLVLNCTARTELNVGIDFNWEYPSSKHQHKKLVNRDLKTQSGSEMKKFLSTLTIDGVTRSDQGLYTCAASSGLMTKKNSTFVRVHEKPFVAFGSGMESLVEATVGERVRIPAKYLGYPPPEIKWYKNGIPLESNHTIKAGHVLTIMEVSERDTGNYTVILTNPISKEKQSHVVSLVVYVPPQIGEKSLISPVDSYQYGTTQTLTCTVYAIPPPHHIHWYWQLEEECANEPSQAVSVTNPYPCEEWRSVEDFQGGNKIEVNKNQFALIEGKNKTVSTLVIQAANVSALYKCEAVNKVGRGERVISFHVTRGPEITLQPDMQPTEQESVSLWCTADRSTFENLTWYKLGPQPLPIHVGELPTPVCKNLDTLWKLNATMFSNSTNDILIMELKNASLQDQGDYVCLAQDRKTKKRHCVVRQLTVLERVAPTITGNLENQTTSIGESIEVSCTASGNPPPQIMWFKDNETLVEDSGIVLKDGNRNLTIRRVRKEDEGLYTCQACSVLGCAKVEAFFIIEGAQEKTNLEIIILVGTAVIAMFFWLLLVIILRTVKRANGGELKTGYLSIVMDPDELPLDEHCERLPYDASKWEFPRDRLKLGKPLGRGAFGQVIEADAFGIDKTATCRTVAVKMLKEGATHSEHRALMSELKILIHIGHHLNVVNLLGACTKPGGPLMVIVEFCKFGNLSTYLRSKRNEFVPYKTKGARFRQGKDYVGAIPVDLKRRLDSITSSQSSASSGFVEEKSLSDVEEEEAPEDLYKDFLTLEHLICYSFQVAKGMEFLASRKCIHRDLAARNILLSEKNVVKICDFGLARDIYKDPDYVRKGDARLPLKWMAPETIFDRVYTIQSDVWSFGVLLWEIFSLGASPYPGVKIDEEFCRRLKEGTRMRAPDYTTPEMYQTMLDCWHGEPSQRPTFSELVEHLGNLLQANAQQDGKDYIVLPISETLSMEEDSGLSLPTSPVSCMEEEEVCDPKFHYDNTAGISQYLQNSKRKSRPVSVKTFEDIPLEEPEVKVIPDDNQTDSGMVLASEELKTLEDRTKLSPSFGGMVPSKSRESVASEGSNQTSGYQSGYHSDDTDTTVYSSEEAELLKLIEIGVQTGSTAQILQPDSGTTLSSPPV

[9] = biological target: Vascular endothelial growth factor receptor 2 (Homo sapiens) (UniProt P35968); settings: at 1 µM
[10] = biological target: Mast/stem cell growth factor receptor Kit (Homo sapiens) (UniProt P10721); settings: at 0.1 µM
Sequence of Mast/stem cell growth factor receptor Kit (Homo sapiens) (P10721 whole entry): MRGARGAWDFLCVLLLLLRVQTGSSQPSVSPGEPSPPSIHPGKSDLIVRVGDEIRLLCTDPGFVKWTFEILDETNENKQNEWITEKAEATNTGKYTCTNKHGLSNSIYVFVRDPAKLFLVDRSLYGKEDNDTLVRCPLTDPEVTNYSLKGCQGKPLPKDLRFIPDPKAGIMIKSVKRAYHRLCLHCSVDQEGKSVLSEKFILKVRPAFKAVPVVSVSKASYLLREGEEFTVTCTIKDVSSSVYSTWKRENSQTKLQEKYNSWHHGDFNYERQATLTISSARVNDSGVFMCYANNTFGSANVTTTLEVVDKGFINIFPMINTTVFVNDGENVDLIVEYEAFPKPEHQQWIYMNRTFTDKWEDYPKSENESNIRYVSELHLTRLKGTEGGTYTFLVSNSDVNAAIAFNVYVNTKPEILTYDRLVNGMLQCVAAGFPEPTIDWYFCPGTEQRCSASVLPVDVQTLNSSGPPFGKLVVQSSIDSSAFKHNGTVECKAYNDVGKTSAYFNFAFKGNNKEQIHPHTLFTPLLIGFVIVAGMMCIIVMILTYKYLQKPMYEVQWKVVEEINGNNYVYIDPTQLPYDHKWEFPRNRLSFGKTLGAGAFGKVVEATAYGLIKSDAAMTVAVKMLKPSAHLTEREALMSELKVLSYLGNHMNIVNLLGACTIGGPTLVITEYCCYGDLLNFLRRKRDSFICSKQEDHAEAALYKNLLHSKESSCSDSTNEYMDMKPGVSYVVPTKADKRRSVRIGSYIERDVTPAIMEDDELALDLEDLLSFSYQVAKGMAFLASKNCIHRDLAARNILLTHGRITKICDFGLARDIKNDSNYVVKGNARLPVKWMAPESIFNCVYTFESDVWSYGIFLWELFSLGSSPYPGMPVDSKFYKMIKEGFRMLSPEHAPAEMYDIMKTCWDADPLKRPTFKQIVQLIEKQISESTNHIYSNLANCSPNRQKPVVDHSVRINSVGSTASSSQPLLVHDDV

[11] = biological target: Mast/stem cell growth factor receptor Kit (Homo sapiens) (UniProt P10721); settings: at 1 µM
[12] = test system: Mast/stem cell growth factor receptor Kit (Homo sapiens), P10721 [D816V]; settings: at 0.1 µM
Sequence of Mast/stem cell growth factor receptor Kit (Homo sapiens), P10721 [D816V] (P10721 whole entry D816V): as the sequence (P10721 whole entry) above, with D816V counted along it

[13] = test system: Mast/stem cell growth factor receptor Kit (Homo sapiens), P10721 [D816V]; settings: at 1 µM
[14] = test system: Mast/stem cell growth factor receptor Kit (Homo sapiens), P10721 [T670I]; settings: at 0.1 µM
Sequence of Mast/stem cell growth factor receptor Kit (Homo sapiens), P10721 [T670I] (P10721 whole entry T670I): as the sequence (P10721 whole entry) above, with T670I counted along it

[15] = test system: Mast/stem cell growth factor receptor Kit (Homo sapiens), P10721 [T670I]; settings: at 1 µM
[16] = test system: Mast/stem cell growth factor receptor Kit (Homo sapiens), P10721 [V560G]; settings: at 0.1 µM
Sequence of Mast/stem cell growth factor receptor Kit (Homo sapiens), P10721 [V560G] (P10721 whole entry V560G): as the sequence (P10721 whole entry) above, with V560G counted along it

[17] = test system: Mast/stem cell growth factor receptor Kit (Homo sapiens), P10721 [V560G]; settings: at 1 µM
[18] = biological target: Tyrosine-protein kinase Lck (Homo sapiens) (UniProt P06239); settings: at 0.1 µM
[19] = biological target: Tyrosine-protein kinase Lck (Homo sapiens) (UniProt P06239); settings: at 1 µM
[20] = biological target: Leukocyte tyrosine kinase receptor (Homo sapiens) (UniProt P29376); settings: at 0.1 µM

| SMILES | inhibition [1] [%] | inhibition [2] [%] | inhibition [3] [%] | inhibition [4] [%] | inhibition [5] [%] | inhibition [6] [%] | inhibition [7] [%] | inhibition [8] [%] | inhibition [9] [%] | inhibition [10] [%] | inhibition [11] [%] | inhibition [12] [%] | inhibition [13] [%] | inhibition [14] [%] | inhibition [15] [%] | inhibition [16] [%] | inhibition [17] [%] | inhibition [18] [%] | inhibition [19] [%] | inhibition [20] [%] |
| --- | --- | --- | --- | --- | --- | --- | --- | --- | --- | --- | --- | --- | --- | --- | --- | --- | --- | --- | --- | --- |
| O=C1Nc2ccccc2/C1=C/Nc1ccc(-n2cncn2)cc1 | 4.51 | 5.01 | 29.9 | 0.53 | 0.69 | -1.1 | 6.49 | 7.9 | 37.3 | 21.5 | 75.9 | 4.37 | 8.01 | 8.82 | 47.4 | -2.32 | 10.2 | 3.98 | 9.02 | 3.3 |
| c1ccc(-c2n[nH]cc2-c2ccnc(-c3ccc(OCCN4CCOCC4)cc3)c2)nc1 | 3.99 | 6.98 | 4.5 | 0.47 | -0.22 | 6.96 | 5.88 | 13.7 | 60.8 | 0.56 | 2.31 | -0.77 | 8.41 | -3 | -2.32 | 7.8 | 10.4 | 1.7 | 9.5 | -0.05 |
| CCN(CC)Cc1ccc(Nc2nccc(-c3cnn4ncccc34)n2)cc1 | -0.21 | 4.71 | 4.83 | 6.24 | 20.9 | -3.13 | 14.2 | 7.19 | 39.1 | 64.8 | 93.1 | 1.8 | 4.13 | 19.4 | 80.9 | 8.63 | 61.5 | 1.35 | 15.3 | 4.48 |
| CN(C)CCOc1ccc(-c2cc(-c3ccc4c(c3)CCC4=NO)c(-c3ccncc3)o2)cc1 | 0.28 | 1.5 | 0.68 | 0.4 | -1.64 | -0.61 | 1.8 | -0.68 | 0.23 | -2.06 | 1.55 | -1.77 | -0.88 | 0.11 | 0.36 | 1.5 | 3.34 | 2.65 | 24.9 | -0.5 |
| O=C(NCC1CC1)c1ccc(-c2cccc(C(=O)NC3CC3)c2)cc1 | 2.71 | 0.26 | -6.93 | 1.73 | 0.94 | -0.66 | 0.07 | 5.99 | 8.55 | 1.06 | 3.45 | 2.24 | -0.44 | 3.77 | -2.45 | 3.49 | 5.84 | 1.74 | 4.51 | 1.6 |
| Fc1ccc(-c2ncn(C3CCNCC3)c2-c2ccnc(Oc3ccc(F)c(F)c3)n2)cc1 | -2.62 | 3.04 | 7.49 | 1.1 | 0.69 | -5.49 | -1.81 | 6.78 | 11.5 | 1.92 | 5.24 | 5.58 | 2.5 | 1.57 | 1.83 | -1.36 | 0.87 | -1.59 | -1.94 | 2.84 |
